Laboratory results taken from PubChem BioAssay (NCI).
This is part of a sample that, as a whole, favours compounds with a hit. Of some 83,000 tested, about 20% had one in any assay.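 Compound tested at a single concentration for 48 hours in 96-well plates; a percent growth value below 10 was scored as active.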 Calls of active or inactive are those of the source.

Tests used:
Assay in all cases: NCI-60 one-dose screen, 48 h (100 = growth as untreated, 0 = no growth, -100 = all killed)
Conditions in all cases: 10 µM unless noted
HCT-15 colon = system: HCT-15 colon
HT29 colon = system: HT29 colon
SNB-75 CNS = system: SNB-75 CNS
SNB-19 CNS = system: SNB-19 CNS
U251 CNS = system: U251 CNS
PC-3 prostate = system: PC-3 prostate
SK-MEL-5 melanoma = system: SK-MEL-5 melanoma
UACC-62 melanoma = system: UACC-62 melanoma
LOX IMVI melanoma = system: LOX IMVI melanoma
SK-MEL-28 melanoma = system: SK-MEL-28 melanoma
EKVX NSCLC = system: EKVX NSCLC
SN12C renal = system: SN12C renal
UO-31 renal = system: UO-31 renal
TK-10 renal = system: TK-10 renal
ACHN renal = system: ACHN renal
A498 renal = system: A498 renal
CCRF-CEM leukemia = system: CCRF-CEM leukemia
MOLT-4 leukemia = system: MOLT-4 leukemia

Measured: growth

C=CCn1c(SCC(=O)Nc2ccc(/C(C)=N\O)cc2)nnc1-c1cc(-c2ccc(Cl)cc2)nc2ccccc12
inactive: HCT-15 colon 25.1% | HT29 colon 24.7% | SNB-75 CNS 40.9% | SNB-19 CNS 49.4% | U251 CNS 25.8% | PC-3 prostate 22.9% | SK-MEL-5 melanoma 33.9% | UACC-62 melanoma 25.5% | SK-MEL-28 melanoma 45.3% | EKVX NSCLC 32% | SN12C renal 33.7% | TK-10 renal 31.8% | ACHN renal 20.2% | A498 renal 21.9% | CCRF-CEM leukemia 11.1%
active: LOX IMVI melanoma -66.6% | UO-31 renal -12.5% | MOLT-4 leukemia -25.3%

Cc1ccc(NC(=O)c2[nH]c(SCCN(C)C)nc2-c2ccc(F)cc2)cc1C#Cc1cnc2cccnn12
inactive: SNB-19 CNS 21.4% | PC-3 prostate 34% | SK-MEL-5 melanoma 45.5% | UACC-62 melanoma 35.8% | EKVX NSCLC 38.2% | SN12C renal 87.3% | TK-10 renal 105% | A498 renal 102% | MOLT-4 leukemia 55.1%
active: HCT-15 colon -19.6% | HT29 colon -14.9% | SNB-75 CNS -59.7% | U251 CNS -58.8% | LOX IMVI melanoma -49.2% | SK-MEL-28 melanoma -72.4% | UO-31 renal -77.2% | ACHN renal -88% | CCRF-CEM leukemia 1.64%

CCCCc1n(Cc2ccc3ccccc3n2)cc[n+]1Cc1ccc2ccccc2n1
inactive: HCT-15 colon 87.8% | SNB-75 CNS 17.5% | SNB-19 CNS 10.4% | U251 CNS 11.6% | PC-3 prostate 16.2% | SK-MEL-28 melanoma 16.1% | EKVX NSCLC 50.9% | UO-31 renal 83.5% | TK-10 renal 27.6% | ACHN renal 96.1% | CCRF-CEM leukemia 23.3% | MOLT-4 leukemia 14.9%
active: HT29 colon 5.9% | SK-MEL-5 melanoma -76.3% | UACC-62 melanoma -6.58% | LOX IMVI melanoma -22.2% | SN12C renal 4.6% | A498 renal 7.39%

C1=C\CCCCN2CC[C@H]3[C@H](CCCC/C=C\CCCN4C[C@@H](CCCCC/1)C[C@@H]3C4)C2
inactive: HCT-15 colon 25.3% | SNB-75 CNS 44.3% | SNB-19 CNS 106% | U251 CNS 72.3% | PC-3 prostate 76.7% | SK-MEL-5 melanoma 71% | UACC-62 melanoma 92% | LOX IMVI melanoma 65.5% | EKVX NSCLC 108% | SN12C renal 81.2% | UO-31 renal 14.6% | TK-10 renal 109% | ACHN renal 23.4%
active: HT29 colon 9.89% | SK-MEL-28 melanoma -90.3% | A498 renal -11.8% | CCRF-CEM leukemia 7.61%

CCSc1ccc([C@@H]2[C@@H](O)C(=O)N2c2cc(OC)c(OC)c(OC)c2)cc1
inactive: HCT-15 colon 14.1% | SNB-75 CNS 85.8% | SNB-19 CNS 35.5% | U251 CNS 21% | PC-3 prostate 28.1% | UACC-62 melanoma 40.4% | LOX IMVI melanoma 25.9% | SK-MEL-28 melanoma 71% | EKVX NSCLC 52.3% | SN12C renal 38.8% | UO-31 renal 50.5% | TK-10 renal 77.2% | ACHN renal 32.7% | CCRF-CEM leukemia 11.9% | MOLT-4 leukemia 10.8%
active: HT29 colon 9.27% | SK-MEL-5 melanoma 0.317% | A498 renal -10.6%

COc1ccc(/C(=C\c2cc(OC)c(OC)c(OC)c2)C(=O)N2CCCNCC2)cc1
inactive: HCT-15 colon 103% | HT29 colon 106% | SNB-75 CNS 88.7% | SNB-19 CNS 100% | U251 CNS 109% | PC-3 prostate 91.8% | SK-MEL-5 melanoma 99.7% | UACC-62 melanoma 105% | LOX IMVI melanoma 103% | SK-MEL-28 melanoma 111% | EKVX NSCLC 104% | SN12C renal 106% | UO-31 renal 85.9% | TK-10 renal 101% | ACHN renal 109% | A498 renal 99.1% | CCRF-CEM leukemia 99.9% | MOLT-4 leukemia 94.7%

CNC(=O)c1cc(Oc2ccc(NC(=O)c3nc(S(C)(=O)=O)n(C)c3-c3ccc(F)cc3)cc2)ccn1
inactive: HCT-15 colon 57.8% | HT29 colon 71.9% | SNB-75 CNS 43% | SNB-19 CNS 85% | U251 CNS 76.1% | PC-3 prostate 64.1% | SK-MEL-5 melanoma 73.8% | UACC-62 melanoma 62% | LOX IMVI melanoma 62.4% | SK-MEL-28 melanoma 95.7% | EKVX NSCLC 71.2% | SN12C renal 54.9% | UO-31 renal 47.9% | TK-10 renal 68.5% | ACHN renal 45.8% | A498 renal 38% | CCRF-CEM leukemia 85% | MOLT-4 leukemia 62.4%

CCCc1n(Cc2ccc3ccccc3n2)cc[n+]1Cc1ccc2ccccc2c1
active: HT29 colon 3.72% | SNB-75 CNS -6% | SNB-19 CNS 7.24% | PC-3 prostate 5.35% | SK-MEL-5 melanoma -91.9% | UACC-62 melanoma -46.7% | LOX IMVI melanoma -63.8% | SK-MEL-28 melanoma 9.91% | SN12C renal -0.216% | TK-10 renal -4.74% | A498 renal -3.21% | CCRF-CEM leukemia 9.37% | MOLT-4 leukemia -1.31%
inactive: HCT-15 colon 82% | U251 CNS 11.2% | EKVX NSCLC 41.6% | UO-31 renal 73.8% | ACHN renal 81.7%

NNC(=O)Cc1ccccc1
inactive: HCT-15 colon 82.7% | HT29 colon 101% | SNB-75 CNS 77.8% | SNB-19 CNS 93.1% | U251 CNS 91.8% | PC-3 prostate 56.9% | SK-MEL-5 melanoma 96.9% | UACC-62 melanoma 45.8% | LOX IMVI melanoma 50.7% | SK-MEL-28 melanoma 108% | EKVX NSCLC 81.2% | SN12C renal 93.4% | UO-31 renal 76.2% | TK-10 renal 111% | ACHN renal 78.9% | A498 renal 97.2% | CCRF-CEM leukemia 57.1% | MOLT-4 leukemia 79.9%

Cc1ccc(NC(=O)c2[nH]c(SCCN(C)C)nc2-c2ccc(F)cc2)cc1Nc1ccc2ncn(C)c(=O)c2c1
inactive: HCT-15 colon 65.4% | HT29 colon 21.4% | SNB-75 CNS 66% | SNB-19 CNS 92.4% | U251 CNS 66.6% | PC-3 prostate 88.5% | SK-MEL-5 melanoma 30.8% | UACC-62 melanoma 12.5% | LOX IMVI melanoma 28% | SK-MEL-28 melanoma 16.5% | EKVX NSCLC 75.2% | SN12C renal 64.6% | UO-31 renal 31.4% | TK-10 renal 63% | ACHN renal 69% | A498 renal 61.2% | CCRF-CEM leukemia 61.6% | MOLT-4 leukemia 41.2%

N#Cc1c(N)n(C2OC(CO)C(O)C2O)c2ncnc(N)c12 (stereo not drawn)
inactive: U251 CNS 15.2%
active: HCT-15 colon -4.45% | HT29 colon 2.5% | SNB-75 CNS -37.5% | SNB-19 CNS 5.99% | PC-3 prostate -13.5% | SK-MEL-5 melanoma -33.4% | UACC-62 melanoma -49.6% | LOX IMVI melanoma -52.4% | SK-MEL-28 melanoma -60.9% | EKVX NSCLC -20.3% | SN12C renal 6.49% | UO-31 renal -42.1% | TK-10 renal -9.6% | ACHN renal 8.86% | CCRF-CEM leukemia -45.1%

COc1ccc(/C(=C\c2cc(OC)c(OC)c(OC)c2)C(=O)N2CCNCC2)cc1
inactive: HCT-15 colon 104% | HT29 colon 95.6% | SNB-75 CNS 83% | SNB-19 CNS 99.7% | U251 CNS 94.6% | PC-3 prostate 90.7% | SK-MEL-5 melanoma 93.4% | UACC-62 melanoma 90% | LOX IMVI melanoma 87.5% | SK-MEL-28 melanoma 112% | EKVX NSCLC 105% | SN12C renal 101% | UO-31 renal 83.4% | TK-10 renal 94.6% | ACHN renal 98% | A498 renal 85.6% | CCRF-CEM leukemia 96.1% | MOLT-4 leukemia 87.2%

Clc1ccc2c(c1)-n1cccc1C(c1ccc3ccccc3c1)=NC2
inactive: HCT-15 colon 77.2% | HT29 colon 74.1% | SNB-75 CNS 83.2% | SNB-19 CNS 79.1% | U251 CNS 95.6% | PC-3 prostate 79.8% | SK-MEL-5 melanoma 95.8% | UACC-62 melanoma 78.3% | LOX IMVI melanoma 112% | SK-MEL-28 melanoma 100% | EKVX NSCLC 99.5% | SN12C renal 124% | UO-31 renal 64.8% | TK-10 renal 185% | ACHN renal 91.7% | CCRF-CEM leukemia 84.6%

Cc1ccc2nc(CN(CCN(Cc3nc4ccc(C)cc4[nH]3)Cc3nc4ccc(C)cc4[nH]3)Cc3nc4ccc(C)cc4[nH]3)[nH]c2c1
active: HCT-15 colon -94.3% | HT29 colon -98.2% | SNB-75 CNS -100% | SNB-19 CNS -100% | U251 CNS -94.1% | PC-3 prostate -83.4% | SK-MEL-5 melanoma -100% | UACC-62 melanoma -85.3% | LOX IMVI melanoma -90.8% | SK-MEL-28 melanoma -94.8% | EKVX NSCLC -97.5% | SN12C renal -96.7% | UO-31 renal -73.7% | TK-10 renal -80.9% | ACHN renal -99.2% | A498 renal -94% | CCRF-CEM leukemia -61.7%

CCCc1n(Cc2ccc3ccccc3c2)c2ccccc2[n+]1Cc1ccc2ccccc2c1
active: HCT-15 colon 4.29% | HT29 colon -72.2% | SNB-75 CNS -18.2% | SNB-19 CNS -76% | U251 CNS -92.6% | PC-3 prostate -22.8% | SK-MEL-5 melanoma -97.3% | UACC-62 melanoma -89.2% | LOX IMVI melanoma -90.5% | SK-MEL-28 melanoma -53.6% | EKVX NSCLC -4.84% | SN12C renal -48.4% | UO-31 renal -15.4% | TK-10 renal -79.7% | ACHN renal 3.74% | A498 renal -17.2% | CCRF-CEM leukemia -32.3% | MOLT-4 leukemia -58.9%

CCCc1n(Cc2ccc3ccccc3n2)cc[n+]1Cc1ccc2ccccc2n1
inactive: HCT-15 colon 95.7% | HT29 colon 16.8% | SNB-75 CNS 19.5% | SNB-19 CNS 19.1% | U251 CNS 20.6% | PC-3 prostate 24.8% | LOX IMVI melanoma 18% | SK-MEL-28 melanoma 19.3% | EKVX NSCLC 58.1% | UO-31 renal 86.5% | TK-10 renal 62.1% | ACHN renal 98.1% | A498 renal 35.4% | CCRF-CEM leukemia 36.2% | MOLT-4 leukemia 23.2%
active: SK-MEL-5 melanoma -49% | UACC-62 melanoma 1.66% | SN12C renal 9.65%

Fc1ccc(-c2nnc(N3CCOCC3)c3ccccc23)cc1
inactive: HCT-15 colon 99.1% | HT29 colon 111% | SNB-75 CNS 101% | SNB-19 CNS 88.8% | U251 CNS 108% | PC-3 prostate 95.8% | SK-MEL-5 melanoma 96.9% | UACC-62 melanoma 96.1% | LOX IMVI melanoma 104% | SK-MEL-28 melanoma 106% | EKVX NSCLC 69.5% | SN12C renal 95% | UO-31 renal 85.6% | TK-10 renal 138% | ACHN renal 103% | A498 renal 105% | CCRF-CEM leukemia 124% | MOLT-4 leukemia 243%

CC(C)NCCCCCNc1cc(O)cc2cccnc12
active: EKVX NSCLC -8.81%
inactive: HCT-15 colon 94.6% | HT29 colon 54.2% | SNB-75 CNS 56.4% | SNB-19 CNS 107% | U251 CNS 101% | PC-3 prostate 92.4% | SK-MEL-5 melanoma 88.2% | UACC-62 melanoma 94.5% | LOX IMVI melanoma 72.2% | SK-MEL-28 melanoma 91.6% | SN12C renal 59% | UO-31 renal 88.4% | TK-10 renal 124% | ACHN renal 102% | A498 renal 79.1% | CCRF-CEM leukemia 94.3% | MOLT-4 leukemia 16%
